Assay results as given in PubChem BioAssay (Tox21).
“And” between values parts separate entries of the source, which are not always exact repeats. Equal entries are not always repeated. More than one record can exist for a structure, and the calls need not agree. The source made the active and inactive calls. A call without a number means that no potency is given here. Unless noted, calls follow the shape of the dose curve; as a rule, active = well fitted curve in the direction sought with a large enough effect in the repeat runs; inconclusive = weak or mixed curves; inactive = no such curve, though single readings can be large; an effect the other way counts as inactive or inconclusive.

What was measured:
[1] = qHTS assay to identify small molecule antagonists of the thyroid receptor (TR) signaling pathway (AID 743065); also: nearly all actives have a fitted effect of over 55% in size; also: potency is read from the fitted curve at half-maximal effect
How it was run: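 Antagonism measured as loss of luciferase signal in GH3 cells stably carrying a TRE-luciferase reporter, co-treated with compound and T3 (1 nM final) for 23.5 h at 37 C. Viability was read in the same well by CellTiter-Fluor.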

[2] = tested on: thyroid hormone receptor (rat, GH3 cells); assay: qHTS assay to identify small molecule agonists of the thyroid receptor (TR) signaling pathway (AID 743066; calls by dose curve)
[3] = qHTS assay to identify small molecule antagonists of the estrogen receptor alpha (ER-alpha) signaling pathway - cell viability counter screen (AID 743074; calls by dose curve; also: nearly all actives have a fitted effect of over 45% in size; also: potency is read from the fitted curve at half-maximal effect)
[4] = qHTS assay to identify small molecule antagonists of the estrogen receptor alpha (ER-alpha) signaling pathway using the BG1 cell line - cell viability counter screen (AID 743081);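 also: compound given together with 17beta-estradiol as the ER stimulus; nearly all actives have a fitted effect of over 45% in size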; also: potency is read from the fitted curve at half-maximal effect
[5] = target: Aromatase (Homo sapiens) (UniProt P11511); assay: qHTS assay to identify aromatase inhibitors (AID 743083); also: nearly all actives have a fitted effect of over 55% in size; also: potency is read from the fitted curve at half-maximal effect
Sequence of Aromatase (Homo sapiens) (P11511 whole entry, looked up): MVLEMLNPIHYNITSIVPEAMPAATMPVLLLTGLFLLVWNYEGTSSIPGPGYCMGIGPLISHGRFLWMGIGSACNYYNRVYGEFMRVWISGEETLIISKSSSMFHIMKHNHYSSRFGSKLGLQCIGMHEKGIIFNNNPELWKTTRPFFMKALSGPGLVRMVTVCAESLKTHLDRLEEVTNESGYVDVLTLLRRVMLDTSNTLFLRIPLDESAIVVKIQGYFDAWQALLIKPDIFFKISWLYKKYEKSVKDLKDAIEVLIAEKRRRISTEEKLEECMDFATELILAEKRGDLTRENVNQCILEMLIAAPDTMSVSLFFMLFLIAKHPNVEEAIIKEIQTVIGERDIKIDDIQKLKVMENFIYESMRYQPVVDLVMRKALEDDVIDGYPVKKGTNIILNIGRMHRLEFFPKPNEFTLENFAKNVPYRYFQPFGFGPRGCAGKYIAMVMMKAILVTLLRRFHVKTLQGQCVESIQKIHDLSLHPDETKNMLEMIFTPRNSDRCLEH

[6] = qHTS assay to identify aromatase inhibitors - cell viability counter screen (AID 743084);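 also: cells stimulated with testosterone during compound exposure; nearly all actives have a fitted effect of over 55% in size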; also: potency is read from the fitted curve at half-maximal effect
[7] = target: Aryl hydrocarbon receptor (Homo sapiens) (UniProt P35869); assay: qHTS assay to identify small molecule that activate the aryl hydrocarbon receptor (AhR) signaling pathway (AID 743085); also: nearly all actives have a fitted effect of over 15% in size; also: potency is read from the fitted curve at half-maximal effect;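 as to activation: HG2L7.5c1 human HepG2 liver cells with stably integrated DRE-driven firefly reporter; series mostly up to about 70 µM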
Sequence of Aryl hydrocarbon receptor (Homo sapiens) (P35869 whole entry, looked up): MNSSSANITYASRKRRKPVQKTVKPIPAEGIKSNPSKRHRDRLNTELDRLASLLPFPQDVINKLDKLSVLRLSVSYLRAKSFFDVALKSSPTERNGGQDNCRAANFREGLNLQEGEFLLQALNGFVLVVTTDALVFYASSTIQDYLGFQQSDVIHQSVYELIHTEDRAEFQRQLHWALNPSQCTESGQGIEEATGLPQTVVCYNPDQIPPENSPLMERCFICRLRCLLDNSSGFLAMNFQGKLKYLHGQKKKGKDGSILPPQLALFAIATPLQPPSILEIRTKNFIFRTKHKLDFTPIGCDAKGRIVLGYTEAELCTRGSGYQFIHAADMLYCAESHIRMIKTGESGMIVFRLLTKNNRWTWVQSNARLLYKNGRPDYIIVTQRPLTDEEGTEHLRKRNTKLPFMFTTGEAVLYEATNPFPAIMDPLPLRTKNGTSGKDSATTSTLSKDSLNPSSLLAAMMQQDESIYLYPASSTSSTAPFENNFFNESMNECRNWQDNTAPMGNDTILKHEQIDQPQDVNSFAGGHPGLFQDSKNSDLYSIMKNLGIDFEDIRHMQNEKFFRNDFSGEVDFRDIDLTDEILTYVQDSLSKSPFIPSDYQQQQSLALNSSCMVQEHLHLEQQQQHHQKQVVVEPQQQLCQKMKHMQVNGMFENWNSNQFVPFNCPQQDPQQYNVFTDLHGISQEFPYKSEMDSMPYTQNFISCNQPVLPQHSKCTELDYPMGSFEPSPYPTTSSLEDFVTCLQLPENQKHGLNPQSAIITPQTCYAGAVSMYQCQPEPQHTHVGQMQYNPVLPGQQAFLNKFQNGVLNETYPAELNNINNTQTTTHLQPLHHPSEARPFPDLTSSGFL
How it was run: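 AhR agonist activity is inferred from enhanced light output of a DRE-controlled firefly luciferase reporter in HepG2 cells, measured with ONE-Glo following 24 h treatment at 37C.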

[8] = qHTS assay to identify small molecule that activate the aryl hydrocarbon receptor (AhR) signaling pathway - cell viability counter screen (AID 743086); also: nearly all actives have a fitted effect of over 45% in size; also: potency is read from the fitted curve at half-maximal effect
How it was run: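 Cytotoxicity counter screen: CellTiter-Fluor signal (30 min, 37 C) in 4000 HepG2 cells/well carrying the DRE-luciferase reporter, following 24 h compound exposure at 37 C.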

[9] = qHTS assay for small molecule agonists of the antioxidant response element (ARE) signaling pathway - cell viability counter screen (AID 743203; calls by dose curve; also: nearly all actives have a fitted effect of over 55% in size; also: potency is read from the fitted curve at half-maximal effect)
How it was run: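 ATP content via CellTiter-Glo luminescence served as the viability measure. Cells: ARE-bla HepG2, 2,000 per well. Exposure: 16 hrs, 37C/5% CO2.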

[10] = qHTS assay for small molecule activators of the heat shock response signaling pathway - cell viability counter screen (AID 743209); also: nearly all actives have a fitted effect of over 50% in size; also: potency is read from the fitted curve at half-maximal effect
How it was run: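 Compounds dissolved in DMSO were added to overnight-plated HSE-bla HeLa cells and left 5 h at 37 C. Cell viability was quantified by luminescence using CellTiter-Glo.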

[11] = qHTS assay to identify small molecule agonists of the peroxisome proliferator-activated receptor delta (PPARd) signaling pathway - cell viability counter screen (AID 743211); also: nearly all actives have a fitted effect of over 55% in size; also: potency is read from the fitted curve at half-maximal effect
How it was run: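 qHTS cell viability: PPARd-bla HEK293H; 17 h cpd, 37C; CellTiter-Glo, luminescence at 30 min RT.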

[12] = target: Estrogen receptor (Homo sapiens) (UniProt P03372); assay: qHTS assay to identify small molecule agonists of the estrogen receptor alpha (ER-alpha) signaling pathway (AID 743075; calls by dose curve; also: potency is read from the fitted curve at half-maximal effect)
Sequence of Estrogen receptor (Homo sapiens) (P03372 whole entry, looked up): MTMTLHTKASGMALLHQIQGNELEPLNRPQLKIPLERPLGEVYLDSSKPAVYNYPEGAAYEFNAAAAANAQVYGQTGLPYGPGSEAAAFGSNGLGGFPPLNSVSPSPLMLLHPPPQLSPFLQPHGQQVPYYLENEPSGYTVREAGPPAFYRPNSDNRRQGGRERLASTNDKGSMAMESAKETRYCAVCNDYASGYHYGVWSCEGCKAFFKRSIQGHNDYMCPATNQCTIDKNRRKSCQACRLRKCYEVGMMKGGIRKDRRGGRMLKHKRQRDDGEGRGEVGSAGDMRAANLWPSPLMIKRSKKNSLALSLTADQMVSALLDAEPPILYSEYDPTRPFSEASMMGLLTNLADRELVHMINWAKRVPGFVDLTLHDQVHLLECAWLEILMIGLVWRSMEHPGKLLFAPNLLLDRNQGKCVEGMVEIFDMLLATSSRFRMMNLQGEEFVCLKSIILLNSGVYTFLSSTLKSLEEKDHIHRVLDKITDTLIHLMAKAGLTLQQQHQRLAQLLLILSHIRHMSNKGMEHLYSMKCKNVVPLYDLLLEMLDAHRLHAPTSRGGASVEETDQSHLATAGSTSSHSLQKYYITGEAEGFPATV

[13] = qHTS assay to identify small molecule antagonists of the peroxisome proliferator-activated receptor gamma (PPARg) signaling pathway - cell viability counter screen (AID 743194); conditions: Potency: co-treated with 50 nM rosiglitazone unless noted; also: nearly all actives have a fitted effect of over 55% in size; also: potency is read from the fitted curve at half-maximal effect
How it was run: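 Viability was measured as CellTiter-Glo luminescence in GeneBLAzer PPARg UAS-bla HEK293H cells. These cells had been exposed 17 h at 37 C to compounds together with rosiglitazone at 50 nM final, with the beta-lactamase readout taken in the same wells.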

[14] = target: Estrogen receptor (Homo sapiens) (UniProt P03372); assay: qHTS assay to identify small molecule antagonists of the estrogen receptor alpha (ER-alpha) signaling pathway (AID 743069; active = well fitted curve in the direction sought with a large enough effect in the signal ratio in the repeat runs, not every such curve was filed as active; inconclusive = weak or mixed curves, or effect the other way; inactive = no such curve, though single readings can be large or run the other way; the % refers to the signal ratio; also: potency is read from the fitted curve at half-maximal effect)
How it was run: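 Fluorescence intensity from a beta-lactamase FRET substrate served as the read-out. Cells: HEK293 with stably integrated ER-alpha-UAS-bla reporter. Agonist 17beta-estradiol was co-added with compounds; incubation 18 hr at 37C, substrate 2 hr at room temperature.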

[15] = qHTS assay to identify small molecule antagonists of the estrogen receptor alpha (ER-alpha) signaling pathway using the BG1 cell line (AID 743080; calls by dose curve;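 also: BG1 cells stimulated with 17beta-estradiol alongside compound; nearly all actives have a fitted effect of over 25% in size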; also: potency is read from the fitted curve at half-maximal effect)
How it was run: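 Seeding, 24 h rest, compound transfer from DMSO, 17beta-estradiol addition, 21.5 h incubation, CellTiter-Fluor (30 min, 37 C), then ONE-Glo (30 min, room temperature): this sequence was run on BG1-Luc-4E2 reporter cells.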

[16] = target: Peroxisome proliferator-activated receptor gamma (Homo sapiens) (UniProt P37231); assay: qHTS assay to identify small molecule antagonists of the peroxisome proliferator-activated receptor gamma (PPARg) signaling pathway (AID 743191; calls by dose curve; also: nearly all actives have a fitted effect of over 30% in size; also: potency is read from the fitted curve at half-maximal effect)
Sequence of Peroxisome proliferator-activated receptor gamma (Homo sapiens) (P37231 whole entry, looked up): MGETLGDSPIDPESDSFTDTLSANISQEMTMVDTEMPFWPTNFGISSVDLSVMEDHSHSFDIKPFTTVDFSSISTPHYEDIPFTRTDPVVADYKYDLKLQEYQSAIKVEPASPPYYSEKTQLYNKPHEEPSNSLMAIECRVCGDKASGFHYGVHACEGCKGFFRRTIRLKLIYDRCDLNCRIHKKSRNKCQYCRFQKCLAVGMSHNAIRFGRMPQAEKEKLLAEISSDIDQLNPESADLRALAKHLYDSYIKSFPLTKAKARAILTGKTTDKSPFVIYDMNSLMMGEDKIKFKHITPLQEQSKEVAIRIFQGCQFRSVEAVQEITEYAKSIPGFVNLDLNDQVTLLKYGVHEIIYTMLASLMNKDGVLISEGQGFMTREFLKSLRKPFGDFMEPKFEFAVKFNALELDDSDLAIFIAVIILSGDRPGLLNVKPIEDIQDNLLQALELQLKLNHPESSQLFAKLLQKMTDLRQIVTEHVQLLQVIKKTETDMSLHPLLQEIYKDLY
How it was run: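 Beta-lactamase reporter under UAS control in HEK293H PPARg-bla cells; compound treatment 17 h at 37C. Read-out: fluorescence intensity after 1 h room-temperature incubation with LiveBLAzer B/G FRET substrate.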

[17] = target: Peroxisome proliferator-activated receptor gamma (Homo sapiens) (UniProt P37231); assay: qHTS assay to identify small molecule agonists of the peroxisome proliferator-activated receptor gamma (PPARg) signaling pathway (AID 743094; active = well fitted activation curve with a large enough effect in the signal ratio in the repeat runs, not every such curve was filed as active; inconclusive = weak or mixed curves, or effect the other way; inactive = no such curve, though single readings can be large or run the other way; the % refers to the signal ratio; also: potency is read from the fitted curve at half-maximal effect)
How it was run: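 Agonism was assessed in a beta-lactamase reporter system, HEK293H cells with a stably integrated UAS-bla construct under PPARg control; the 17 h treatment at 37C preceded a 1 h room-temperature FRET substrate read.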

[18] = qHTS assay for small molecule activators of the heat shock response signaling pathway (AID 743210; active = well fitted activation curve with a large enough effect in the signal ratio in the repeat runs, with a control signal flat, not every such curve was filed as active; inconclusive = weak or mixed curves; the % refers to the signal ratio; also: potency is read from the fitted curve at half-maximal effect;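 as to activation: HeLa cells with beta-lactamase reporter driven by heat shock elements; series mostly up to about 63 µM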)
How it was run: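 Fluorescence from a cleaved B/G FRET substrate (2.5 h, room temp) reports HSE-driven beta-lactamase in HeLa cells treated 5 h at 37 C with DMSO-dissolved compounds.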

[19] = qHTS assay for small molecule agonists of the antioxidant response element (ARE) signaling pathway (AID 743202; active = well fitted activation curve with a large enough effect in the signal ratio in the repeat runs, not every such curve was filed as active; inconclusive = weak or mixed curves, or effect the other way; inactive = no such curve, though single readings can be large or run the other way; the % refers to the signal ratio; also: potency is read from the fitted curve at half-maximal effect)
How it was run: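 Beta-lactamase reporter activity, read as fluorescence intensity, reflects ARE/Nrf2 pathway induction in HepG2 cells after 16 h compound exposure at 37 C; substrate loading was 2 h at room temperature.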

[20] = target: Estrogen receptor (Homo sapiens) (UniProt P03372); assay: qHTS assay to identify small molecule agonists of the estrogen receptor alpha (ER-alpha) signaling pathway using the BG1 cell line (AID 743079); also: nearly all actives have a fitted effect of over 20% in size; also: potency is read from the fitted curve at half-maximal effect

Structure (SMILES)	Potency [1]	outcome [2]	Potency [3]	Potency [4]	Potency [5]	Potency [6]	Potency [7]	Potency [8]	Potency [9]	Potency [10]	Potency [11]	Potency [12]	Potency [13]	Potency [14]	Potency [15]	Potency [16]	Potency [17]	Potency [18]	Potency [19]	Potency [20]
CN(C)[C@@H]1C(=O)C(C(N)=O)=C(O)[C@@]2(O)C(=O)C3=C(O)c4c(O)ccc(Cl)c4[C@@](C)(O)[C@H]3C[C@@H]12	inactive	inactive	inactive	inactive	inactive	inactive	inactive	inactive	inactive	inactive	inactive									
[Hg+2].[I-].[I-]	0.77 µM (active)	inactive	43.6 µM (active)	68.6 µM (active)	8.63 µM (active)	6.86 µM (active)	inactive		9.69 µM (active)	27.5 µM (active)	2.19 µM (active)	54.9 µM [inconclusive] (active)	8.71 µM (active)							
Oc1c(Cl)c(Cl)cc(Cl)c1Cl	23.7 µM (active)	inactive				inactive	inactive	inactive				inactive	inactive	15.1 µM [inconclusive] (active)	74.8 µM (active)	3.78 µM (active)				
COc1ccc(/C(=C/C(=O)N2CCOCC2)c2ccc(Cl)cc2)cc1OC	inactive	inactive	inactive	inactive	inactive	inactive	inactive	inactive		inactive	inactive		inactive				inactive	inactive		
BrC(Br)Br	inactive	inactive	inactive	inactive	inactive	inactive	inactive	inactive	inactive	inactive	inactive		inactive				inactive	inactive	inactive	
c1ccc(OCC2CO2)cc1 (stereo not drawn)	inactive	inactive	inactive	inactive	inactive	inactive	inactive	inactive		inactive			inactive						inactive	
CC(=O)O[C@H]1CC[C@@]2(C)C(=CC[C@@H]3[C@@H]2CC[C@]2(C)C(=O)CC[C@@H]32)C1	inactive	inactive	inactive	inactive	inactive	inactive	inactive	inactive	inactive			811 nM [inconclusive] (active) and 490 nM [inconclusive] (active)	inactive		inactive		inactive		48.6 µM (active)	320 nM (active) and 86.3 nM (active)
FC(F)(F)c1cccc(C2=CCN(CCc3ccc4ccccc4c3)CC2)c1	inactive	inactive	inactive	inactive	inactive	inactive	inactive	inactive	inactive	inactive	inactive		inactive				inactive	inactive		
CCOC(=O)CC(=O)CCl	61.1 µM (active)	inactive	inactive	inactive	30.6 µM (active)	30.6 µM (active)	inactive	inactive	inactive		inactive	inactive					21.9 µM (active)			inactive
Cc1cc(N=Nc2ccccc2C)ccc1N	7.7 µM (active) and 27.3 µM (active)	inactive	inactive	24.3 µM (active) and 27.3 µM (active)	inactive	24.3 µM (active)	7.7 µM (active) and 4.33 µM (active)	5.45 µM (active) and 2.73 µM (active)		inactive			inactive							
COc1cc(C=O)cc2c1[C@H](COC(N)=O)[C@]1(OC(C)=O)ON2C[C@H]2[C@@H]1N2C(C)=O	0.433 µM (active)	inactive			3.44 µM (active)		inactive	0.306 µM (active)	0.154 µM (active)			inactive	inactive	5.49 µM [inconclusive] (active)	0.217 µM (active)			inactive		
C[C@@H]1O[C@@H](O[C@H]2C[C@@H](O)[C@]3(CO)[C@H]4[C@H](O)C[C@]5(C)[C@@H](C6=CC(=O)OC6)CC[C@]5(O)[C@@H]4CC[C@]3(O)C2)[C@H](O)[C@H](O)[C@H]1O	inactive	inactive	0.0425 µM (active)	inactive		inactive	inactive	inactive	6.5 nM (active) and 133 nM (active)		46.5 nM (active) and 188 nM (active)	inactive	13.1 nM (active) and 119 nM (active)		531 nM (active) and 163 nM (active)			inactive		
C[C@]12CC[C@@H]3c4ccc(OC(=O)N(CCCl)CCCl)cc4CC[C@H]3[C@@H]1CC[C@@H]2O	inactive	inactive	inactive	inactive	inactive	inactive	inactive	inactive			inactive		inactive				inactive	inactive		
BrC(Br)C(Br)(Br)Br	19.4 µM (active)	inactive	inactive	inactive	61.5 µM (active)	54.8 µM (active)		inactive	54.8 µM (active)	inactive	49.3 µM (active)	inactive					inactive			inactive
Cc1cc(C(F)(C(F)(F)F)C(F)(F)F)ccc1NC(=O)c1cccc(I)c1C(=O)NC(C)(C)CS(C)(=O)=O	21.8 µM (active)	inactive	inactive	inactive	inactive	inactive	inactive	inactive	inactive			inactive	inactive		inactive	inactive	inactive			
ClC(Cl)=C(Cl)Cl	inactive	inactive	inactive	inactive	inactive	inactive	inactive	inactive	inactive	inactive	inactive		inactive				inactive	inactive	inactive	
CCOC(=O)C1(c2ccccc2)CCN(CCC(C#N)(c2ccccc2)c2ccccc2)CC1	9.44 µM (active) and 15 µM (active)	inactive		inactive	inactive	inactive	inactive	inactive and 59.6 µM (active)	inactive			53.5 µM [inconclusive] (active)	inactive	6.01 µM [inconclusive] (active)	inactive					
Clc1ccc(C(Cl)(Cl)Cl)c(Cl)c1	inactive	inactive	inactive	inactive		inactive	inactive	inactive	inactive	inactive	inactive		inactive			inactive	inactive	inactive		
CCCSP(=O)(OCC)SCCC	inactive	inactive		inactive	inactive		inactive	inactive		inactive								inactive		
C[C@@H]1O[C@@H](O[C@@H]2C=C3CC[C@@H]4[C@H](CC[C@]5(C)[C@@H](c6ccc(=O)oc6)CC[C@]45O)[C@@]3(C)CC2)[C@H](O)[C@H](O)[C@H]1O	inactive	inactive		inactive	inactive	inactive	inactive	inactive	0.0211 µM (active)	0.006 µM (active)	0.0188 µM (active)		0.0119 µM (active)							
CC1(C)C(/C=C(\Cl)C(F)(F)F)C1C(=O)OC(C#N)c1cccc(Oc2ccccc2)c1 (stereo not drawn)	inactive	inactive	inactive	inactive	inactive	inactive		inactive	inactive	inactive	inactive		inactive						inactive	
ClC1=C(Cl)[C@]2(Cl)[C@@H]3[C@@H]4C[C@@H]([C@H]5O[C@@H]45)[C@@H]3[C@@]1(Cl)C2(Cl)Cl	30.6 µM (active)			inactive	34.4 µM (active)		inactive	inactive	54.5 µM (active)		49 µM (active)		43.6 µM (active)	inactive			inactive			
CCCCCCCCc1ccc(O)cc1	30.6 µM (active)	inactive		inactive	31.7 µM (active)	21.8 µM (active)	inactive	inactive		42.3 µM (active)										
ClC1=C(Cl)C2(Cl)C3C(Cl)C(Cl)CC3C1(Cl)C2(Cl)Cl (stereo not drawn)	24.3 µM (active)	inactive		inactive	68.4 µM (active)			inactive	61.1 µM (active)		21.8 µM (active) and 24.5 µM (active)	54.8 µM [inconclusive] (active)	24.5 µM (active)							
Cc1cc(C(C)(C)c2cc(C)c(O)c(C)c2)cc(C)c1O	11.8 µM (active)	inactive		inactive	16.7 µM (active)	26.4 µM (active)	inactive	52.7 µM (active)			47.4 µM (active)					29.9 µM (active)		inactive		
CC(C)(C)c1cc([N+](=O)[O-])cc(C(C)(C)C)c1O	6.86 µM (active)	inactive			17.2 µM (active)	21.7 µM (active)	inactive	inactive		inactive			6.16 µM (active)			inactive	inactive	inactive	inactive	
O=CC(Br)(Br)Br	19.3 µM (active)	inactive		inactive	10.8 µM (active)	6.84 µM (active)		48.4 µM (active)	54.3 µM (active)	6.14 µM (active)	17.3 µM (active)	21.8 µM [inconclusive] (active)	6.14 µM (active)						1.72 µM (active)	
CN(C)CCc1c[nH]c2ccc(O)cc12	inactive	inactive		inactive	inactive	inactive	inactive	inactive	inactive	inactive			inactive			inactive	inactive	59.7 µM (active)		
